This is an account of results in PubChem BioAssay (NCATS).

Several values for one entry are separate records, joined by “and”; a condition that tells them apart may be missing. Equal values may be shown once. Values without a mark were called inactive. Inconclusive results are not listed. Activity calls are given as the source filed them. Unless noted, calls follow the shape of the dose curve; as a rule, active = well fitted curve in the direction sought with a large enough effect; inconclusive = small, poorly fitted or top-dose-only effect, or another doubt; inactive = no such curve, though single readings can be large; an effect the other way counts as inactive or inconclusive.

Assay [1] has as its target 3',5'-cyclic-AMP phosphodiesterase 4B (Homo sapiens) (UniProt Q07343). The assay can be described thus: qHTS Assay for Inhibitors of PDE-IV (AID 607; active = well fitted activation curve with a large enough effect in the main read-out, with a control signal flat, not every such curve was filed as active; also: % of control where 0% means no effect). An outline of the steps: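 Live HEK293 cells with a modified cyclic nucleotide-gated (CNG) channel report intracellular cAMP via membrane-potential dye fluorescence (ex 535/em 590 nm). Endogenous PDE-IV was targeted. Compounds were tested at up to 22.9 uM final; RO 20-1724 100 uM served as control.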

Assay [2] can be described thus: Cellular Toxicity (caspase-3) HepG2 (AID 654).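 Also: cells exposed to compound for 16 hours before reading; 0% = DMSO alone and 100% = caspase signal from 100 µM tamoxifen.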 The gist of the method:
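Caspase 3/7 activation is measured as a luminescence increase (aminoluciferin substrate) after 16 h compound exposure of human hepatocarcinoma HepG2 cells. AC50 values are Hill fits, scaled between DMSO baseline and 100 uM tamoxifen stimulation.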

A short description of assay [3]: Cellular Toxicity (caspase-3) Jurkat (AID 655).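 Also: cells exposed to compound for 16 h at 37 °C before reading.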 Also: potency is read from the fitted curve at half-maximal effect. The gist of the method: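 Luminescent Caspase-Glo 3/7 read-out (20 min, room temperature) after 16 h compound treatment at 37 C of 5000 Jurkat cells per well. AC50 derived by Hill-equation fitting, scaled between DMSO basal and 100 uM tamoxifen stimulation.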
Assay [4] can be described thus: Cellular Toxicity (caspase-3) SHSY5Y (AID 657). Also: potency is read from the fitted curve at half-maximal effect. An outline of the steps: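 Luminescent Caspase-Glo 3/7 read-out, 1 hr room temperature, follows 16 hours of compound treatment of SH-SY5Y cells at 37 °C. Normalization: DMSO basal, 10 uM staurosporine as 100%; AC50 values from Hill-equation concentration-response fits.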
Assay [5] is described as follows: Cellular Toxicity (caspase-3) BJ (AID 658). Also: potency is read from the fitted curve at half-maximal effect.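 As to caspase-3 activation: 0% = DMSO basal and 100% = 10 µM staurosporine.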 The following applies: Potency: caspase-3 activation. An outline of the steps:
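Caspase-Glo 3/7 luminescence, read 1 hr after reagent at room temperature, in normal BJ fibroblasts exposed 16 hours at 37 °C. AC50 values from Hill-equation concentration-response, scaled between DMSO basal and 10 uM staurosporine as 100%.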

Assay [6] in a line: Cellular Toxicity (caspase-3) MRC-5 (AID 659).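 Also: 0% = DMSO basal and 100% = 10 µM staurosporine.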 The gist of the method:
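Luminescent Caspase-Glo 3/7 read-out (1 h, room temperature) after a 16 h, 37 °C compound exposure of MRC-5 lung fibroblasts at 1500 cells/well. Concentration-response AC50 from Hill equation; 0% DMSO, 100% 10 uM staurosporine.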

Assay [7] can be described thus: Cellular Toxicity (caspase-3) Mesangial (AID 660).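 Also: combined caspase 3 and 7 activity read by Caspase-Glo luminescence; cells exposed to compound for 16 h before the caspase read.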 An outline of the steps:
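Caspase 3/7 activation measured by Caspase-Glo 3/7 luminescence (20 min, room temperature) following 16 h exposure of mesangial cells (1000/well); AC50 from Hill-equation fit, normalized to DMSO and 100 uM tamoxifen.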

Assay [8] can be described thus: Cellular Toxicity (caspase-3) SK-N-SH (AID 661).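 Also: 0% = DMSO basal and 100% = 10 µM staurosporine.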 Particulars: SK-N-SH caspase-3 activation, qHTS; caspase-3 activation: at 91.7 µM (top of the series), DMSO as zero, staurosporine as full. An outline of the steps:
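Caspase 3/7 activation was read by luminogenic substrate cleavage after 16 hour treatment of SK-N-SH cells. Signal was scaled between DMSO and 10 uM staurosporine, and concentration-response data were fitted with the Hill equation for AC50.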
On the technique in general: In qHTS, concentration-response curves come from the screen itself.

A short description of assay [9]: Cellular Toxicity (caspase-3) H-4-II-E (AID 663).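 Also: cells exposed to compound for 16 hr before readout.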 The gist of the method: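 Caspase 3/7 activation measured by luminescent aminoluciferin substrate cleavage after 16 hr compound treatment of H-4-II-E cells in complete medium. Increase normalized between DMSO (basal) and 100 uM tamoxifen (100%); Hill-equation AC50 from concentration-response.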
Assay [10] is described as follows: Cellular Toxicity (caspase-3) Hek293 (AID 664).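 Also: cells exposed to compound for 16 h at 37 °C before readout.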 The following applies: HEK293 caspase-3 activation, DMSO = 0%, 100 µM tamoxifen = 100%; at 92.2 µM (top of the series). The gist of the method:
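Concentration-response qHTS: caspase 3/7 activation measured by luminescent aminoluciferin substrate cleavage after 16 h compound exposure of Hek 293 cells. AC50 from Hill equation, with DMSO as basal and 100 uM tamoxifen as 100%.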

Chain of 3',5'-cyclic-AMP phosphodiesterase 4B (Homo sapiens) (Q07343 whole entry, looked up): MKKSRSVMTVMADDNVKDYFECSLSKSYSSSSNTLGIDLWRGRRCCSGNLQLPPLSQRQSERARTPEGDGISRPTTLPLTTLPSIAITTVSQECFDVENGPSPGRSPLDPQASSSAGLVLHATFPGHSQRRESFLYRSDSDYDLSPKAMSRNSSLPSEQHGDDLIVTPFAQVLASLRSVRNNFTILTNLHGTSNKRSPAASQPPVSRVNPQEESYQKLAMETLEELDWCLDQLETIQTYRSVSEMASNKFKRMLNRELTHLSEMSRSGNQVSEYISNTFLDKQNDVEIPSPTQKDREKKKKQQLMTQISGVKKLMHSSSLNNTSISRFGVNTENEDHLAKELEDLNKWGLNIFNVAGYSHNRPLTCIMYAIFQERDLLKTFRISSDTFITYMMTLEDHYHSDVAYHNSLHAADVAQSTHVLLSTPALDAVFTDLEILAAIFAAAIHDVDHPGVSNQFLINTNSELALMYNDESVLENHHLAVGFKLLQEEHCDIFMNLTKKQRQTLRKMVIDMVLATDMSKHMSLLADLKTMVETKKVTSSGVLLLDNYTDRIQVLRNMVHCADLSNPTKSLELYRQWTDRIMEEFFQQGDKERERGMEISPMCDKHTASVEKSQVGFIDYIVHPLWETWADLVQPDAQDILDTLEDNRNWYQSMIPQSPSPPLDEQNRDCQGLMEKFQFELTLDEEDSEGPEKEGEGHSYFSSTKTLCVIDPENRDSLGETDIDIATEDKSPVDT

For the compound `Nc1ccc(N=Nc2ccccc2)c(N)n1`, the compound was called inactive in assay [1], in assay [2], in assay [6], in [7] and in [9]. Moreover, the Potency result in [3], in assay [4], in assay [5] and in assay [8] was “inactive” each time. Also, in [10], the caspase-3 activation was -7.28%.

Take `N[C@H](CC(=O)O)C(=O)O`: in [1], the outcome was inactive.

For the compound `COc1cc(S(C)=O)ccc1-c1nc2ncccc2[nH]1` (configuration not stated), the outcome in assay [1] was inactive.

Turning to `O=C(O)Cc1cc(I)c(Oc2ccc(O)c(I)c2)c(I)c1`, the result in [1] was inactive.

Turning to `CN1C(=O)OC(C)(C)C1=O`, the result in assay [1] was inactive.

Consider `c1ccc2ccccc2c1`, for which the compound was called inactive in [2], in assay [6], in assay [7] and in [9]. For the same compound, the Potency result in [3], in [4], in [5] and in assay [8] was “inactive” each time. For the same compound, in assay [10], the caspase-3 activation is -0.432%.

`Cc1ncc(C[n+]2csc(CCO)c2C)c(N)n1`: in [1], the compound was classed as inactive.

In the case of `CNC(=O)c1c(I)c(C(=O)NCC(=O)Nc2c(I)c(C(=O)O)c(I)c(C(=O)NCCO)c2I)c(I)c(N(C)C(C)=O)c1I`, the result in [1] was inactive.

For the compound `OCC(O)CO`, the outcome in assay [2], in assay [6], in assay [7] and in [9] was inactive. The Potency entry in assay [3], in assay [4], in assay [5] and in [8] was “inactive” throughout. Also, in [10], the caspase-3 activation is 3.75% and 1.59%.

For `NC(N)=O`, the result in assay [2], in assay [6], in assay [7] and in [9] was inactive. Further, the Potency entry in [3], in assay [4], in assay [5] and in [8] was “inactive” throughout. In [10], the caspase-3 activation is 1.05%.

For the compound `CC(=O)N=c1sc(S(N)(=O)=O)nn1C`, in assay [1], the compound was called inactive.

In the case of `CCCOc1cc(N)ccc1C(=O)OCCN(CC)CC`, the compound was called inactive in [1].

As for `O=C1NCCN1c1ncc([N+](=O)[O-])s1`, the compound was called inactive in assay [1].

`CC1(C)S[C@@H]2[C@H](NC(=O)C3(N)CCCCC3)C(=O)N2[C@H]1C(=O)O`: in assay [1], the outcome was inactive.

For `O=P(O)(O)OP(=O)(O)O`, the call in assay [1] was inactive.

In the case of `O=P(O)(O)O`, the outcome in assay [2], in [6], in [7] and in [9] was inactive. Besides, the Potency result in assay [3], in assay [4], in [5] and in assay [8] was “inactive” throughout. In addition, the caspase-3 activation in [10] was -0.448%.

For the compound `O=C(O)CCC(=O)c1ccc(-c2ccccc2)cc1`, the outcome in assay [1] was inactive.

In the case of `CCSc1ccc2c(c1)N(CCCN1CCN(C)CC1)c1ccccc1S2`, the compound was called inactive in assay [1].

On to `Cc1cc(C)c(NC(=O)C[C@H](CC(=O)O)c2cccc3ccccc23)c(C(=O)N2CCC3(CCCC3)CC2)c1`, for which the compound was classed as inactive in [1].

With `Cc1ncc[nH]1`, the compound was classed as inactive in assay [2], in assay [6], in assay [7] and in [9]. The Potency entry in [3], in [4], in assay [5] and in assay [8] was “inactive” each time. For the same compound, in assay [10], the caspase-3 activation is -0.913%.

With `CC1=CC(=O)NS(=O)(=O)O1`, the result in assay [2], in assay [6], in [7] and in assay [9] was inactive. The Potency entry in assay [3], in [4], in assay [5] and in [8] was “inactive” throughout. Besides, the caspase-3 activation in [10] is -2.78%.

For `CC(C)O`, the compound was classed as inactive in [2], in [6], in assay [7] and in [9]. The Potency result in assay [3], in assay [4], in assay [5] and in [8] was “inactive” throughout. The caspase-3 activation in [10] is 1.95%.

As to `CC(=O)[C@H]1CC[C@H]2[C@@H]3C=CC4=CC(=O)CC[C@@]4(C)[C@H]3CC[C@]12C`, the compound was classed as inactive in assay [1].

On to `Oc1cccc(O)c1O`, for which the outcome in assay [2], in [6], in [7] and in assay [9] was inactive. The Potency entry in assay [3], in assay [4], in assay [5] and in assay [8] was “inactive” throughout. Moreover, the caspase-3 activation in [10] was 1.35%.

For the compound `Cc1ccc(S(=O)(=O)O)cc1C`, the compound was classed as inactive in assay [2], in [6], in assay [7] and in assay [9]. In addition, the Potency entry in assay [3], in assay [4], in assay [5] and in [8] was “inactive” each time. Moreover, the caspase-3 activation in assay [10] was 0.165%.

Take `CO/N=C(/C(=O)N[C@@H]1C(=O)N2C(C(=O)O)=C(COC(N)=O)CS[C@H]12)c1ccco1`: the result in assay [2], in assay [6], in assay [7] and in assay [9] was inactive. For the same compound, the Potency result in assay [3], in [4], in [5] and in assay [8] was “inactive” throughout. Moreover, the caspase-3 activation in assay [10] is 0.731%.

Turning to `C[C@H]1O[C@@H](O[C@H]2[C@@H](O)C[C@H](O[C@H]3[C@@H](O)C[C@H](O[C@H]4CC[C@@]5(C)[C@H](CC[C@@H]6[C@@H]5C[C@@H](O)[C@]5(C)[C@@H](C7=CC(=O)OC7)CC[C@]65O)C4)O[C@@H]3C)O[C@@H]2C)C[C@H](O)[C@@H]1O`, the result in assay [2], in [6], in assay [7] and in assay [9] was inactive. Further, the Potency in assay [3] is 0.0126 µM (active). Besides, the Potency entry in assay [4], in assay [5] and in [8] was “inactive” in each case. Further, in [10], the caspase-3 activation was -3.59%.

As to `OCl`, the outcome in [2], in [6], in assay [7] and in [9] was inactive. Also, the Potency entry in assay [3], in assay [4], in assay [5] and in [8] was “inactive” in each case. The caspase-3 activation in assay [10] is 2.43%.

Consider `NCCN`, for which the call in assay [2], in assay [6], in assay [7] and in assay [9] was inactive. The Potency entry in assay [3], in assay [4], in assay [5] and in [8] was “inactive” throughout. In addition, the caspase-3 activation in assay [10] is 0.975%.

With `C=C1C(CCl)(CCl)C2(Cl)C(Cl)C(Cl)C1(Cl)C2(Cl)Cl` (configuration not stated), in assay [2], the result was inactive. Moreover, the Potency in assay [4] was 39.8 µM (active); in [5] it was 63.1 µM (active). In addition, the figures for the caspase-3 activation in assay [8] and in assay [10] were 90.5% (active) and 252% (active), respectively.

In the case of `CC[C@H]1OC(=O)[C@H](C)[C@@H](O[C@H]2C[C@@](C)(OC)[C@@H](O)[C@H](C)O2)[C@H](C)[C@@H](O[C@@H]2O[C@H](C)C[C@H](N(C)C)[C@H]2O)[C@](C)(O)C[C@@H](C)CN(C)[C@H](C)[C@@H](O)[C@]1(C)O`, the result in [2], in assay [6], in [7] and in assay [9] was inactive. Further, the Potency entry in assay [3], in assay [4] and in assay [5] was “inactive” each time. In assay [10], the caspase-3 activation is 0.727%.

For `CC(C)(C)CC(C)(C)c1ccc(OCCO)cc1`, the call in [2], in assay [6], in [7] and in [9] was inactive. Further, the Potency entry in assay [3], in [4], in assay [5] and in assay [8] was “inactive” throughout. The caspase-3 activation in assay [10] is 5.17%.

As for `CC1=CCC2CC1C2(C)C` (configuration not stated), the result in assay [2], in [6] and in assay [7] was inactive. Further, the Potency result in [3], in assay [4], in assay [5] and in assay [8] was “inactive” in each case. The caspase-3 activation in assay [10] is 0.916%.
